Source: PubChem BioAssay (several laboratories)
An excerpt weighted towards active compounds, which were near 1.6% of everything screened.
PERK inh: block of dimerizer-induced PERK translation repression, primary screen, PERK inhibitor project, CHO PERK-DD cells, SEAP luminescence, HTS. CHO PERK-DD fusion, SEAP luminescence translation reporter. inhibition, % at 5.6 µM. 0.17% of 220,000 active. AID 1416, 2008;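 active = inhibition above the mean inhibition of all tested compounds plus 3 SD, set separately per screening campaign, cut at about 2.9% in these data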;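 also: PERK kinase domain activated by AP20187 dimerizer at 100 nM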
MLLE-PAM2 inh: inhibitors of PABP1 MLLE–PAM2 peptide binding, primary screen, biochemical, fluorescence polarization, FITC-PAM2, GST-MLLE. Polyadenylate-binding protein 1 (Homo sapiens), P11940. inhibition, % at 20 µM. 0.36% of 360,000 active; in the data active = inhibition above about 35%, passing the limit was not always enough
Target sequence (P11940 whole entry, looked up): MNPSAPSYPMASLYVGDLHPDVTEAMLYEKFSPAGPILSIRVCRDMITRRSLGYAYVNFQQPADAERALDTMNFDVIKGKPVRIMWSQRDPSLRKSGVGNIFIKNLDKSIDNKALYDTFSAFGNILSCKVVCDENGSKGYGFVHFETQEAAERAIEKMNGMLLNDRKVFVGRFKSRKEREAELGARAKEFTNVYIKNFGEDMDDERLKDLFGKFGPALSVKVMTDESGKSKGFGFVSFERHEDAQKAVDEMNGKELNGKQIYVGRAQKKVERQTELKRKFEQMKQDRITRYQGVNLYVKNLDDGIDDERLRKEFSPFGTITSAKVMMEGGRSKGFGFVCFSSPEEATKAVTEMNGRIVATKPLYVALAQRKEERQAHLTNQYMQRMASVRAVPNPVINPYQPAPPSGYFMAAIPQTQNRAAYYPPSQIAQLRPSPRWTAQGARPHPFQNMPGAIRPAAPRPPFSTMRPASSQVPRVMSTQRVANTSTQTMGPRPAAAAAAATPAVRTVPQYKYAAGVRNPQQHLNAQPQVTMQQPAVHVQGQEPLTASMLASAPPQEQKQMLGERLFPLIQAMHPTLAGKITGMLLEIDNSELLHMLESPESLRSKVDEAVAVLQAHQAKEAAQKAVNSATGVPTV
eIF4H inh: human eIF4H binding inhibitors, primary screen, translation initiation inhibitor project, biochemical, uHTS, fluorescence polarization. Eukaryotic translation initiation factor 4H (Homo sapiens), Q15056. eIF4H fluorescence polarization binding assay. inhibition, % at 35 µM. 0.94% of 290,000 active. AID 2012, 2009;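 also: calls also rest on retests at 20 µM and on dose response follow-up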
PABP polyA inh: PABP poly(A) RNA binding inhibitors, primary screen, biochemical, fluorescence polarization, uHTS | AID 2014, 2009 | Polyadenylate-binding protein 1 (Homo sapiens), P11940 | inhibition, % at 35 µM | 1% of 290,000 active;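 also: calls also rest on retests at 20 µM and on dose response follow-up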
eIF4E 4G PPI: eIF4E–eIF4G protein interaction inhibitors, primary screen, biochemical, uHTS, TR-FRET, eIF4GI fragment | inhibition, % at 21.7 µM | TR-FRET eIF4E-eIF4GI(517-606) binding, 2 h | AID 782, 2007 | Eukaryotic translation initiation factor 4E (Mus musculus) + Eukaryotic translation … | 0.37% of 220,000 active;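 active = inhibition above about 30%, limit read from the data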
Of the large screens only hits and unclear results are named; the others gave an inactive call; [ ] = remark or other dose. Unless noted, no rule for the calls is given here.

CC(Oc1ccc2c(-c3ccccc3)cc(=O)oc2c1)C(=O)NC(Cc1c[nH]c2ccc(O)cc12)C(=O)O (stereo unspecified)	eIF4H inh 86, PABP polyA inh 58 (no result: PERK inh, eIF4E 4G PPI)
CCc1nnc(NS(=O)(=O)c2ccc(NC(=S)NC(=O)c3ccc(F)cc3)cc2)s1	eIF4H inh 0.6
N#CC(C#N)=C1C=C2C=C(N3CCCCC3)CCC2CC1 (stereo unspecified)	eIF4H inh inconclusive (no result: MLLE-PAM2 inh)
CC(C)c1nnc(NC(=O)CS(=O)(=O)Cc2ccccc2)s1	MLLE-PAM2 inh 41
O=C(Nc1ccc(S(=O)(=O)Nc2nccs2)cc1)c1cc(-c2ccccc2)nc2ccccc12	none
Cc1cc(C)c(S(=O)(=O)N2CCN(C3CC(=O)N(c4ccccc4Cl)C3=O)CC2)c(C)c1 (stereo unspecified)	none (no result: PERK inh, eIF4H inh, PABP polyA inh, eIF4E 4G PPI)
COc1ccc(NS(=O)(=O)c2cccc(NC(=O)CNC(C)=O)c2)cc1	none
O=C(O)CCN1C(=O)c2ccc(NC(=O)C(c3ccccc3)c3ccccc3)cc2C1=O	eIF4E 4G PPI 71
CC1Cc2ccccc2N1S(=O)(=O)c1cccc(C(=O)N2Cc3ccccc3CC2C(N)=O)c1 (stereo unspecified)	none (no result: PERK inh, eIF4H inh, PABP polyA inh, eIF4E 4G PPI)
CC(C)(C)NC(=O)CCN(/N=C/c1ccc([N+](=O)[O-])o1)C1=NS(=O)(=O)c2ccccc21	eIF4H inh 82
O=Cc1cccn1-c1cccc([N+](=O)[O-])c1	none
C/C(CC(=O)N1CCN(C=O)CC1)=N\NC(=O)c1cc2ccccc2cc1O	eIF4H inh 102, PABP polyA inh active
Cc1cc2cc(CNC(=S)Nc3ccc(OC(F)(F)F)cc3)ccc2n1C	MLLE-PAM2 inh 46
O=C(Nc1nnc(Cc2ccccc2)s1)c1cccnc1	none
COc1ccccc1NC(=S)NCCSc1ccc(Cl)cc1	eIF4E 4G PPI 33
NC(=O)c1sc(=S)n2c1[nH]c(=O)c1sccc12	none
Cc1ccc(NC(=S)c2ccc3ccccc3n2)c(C)c1	MLLE-PAM2 inh 36 (no result: PERK inh, eIF4E 4G PPI)
Cc1ccc(C)c(S(=O)(=O)Nc2ccc3oc(C)c(C(=O)O)c3c2)c1	eIF4H inh 87, PABP polyA inh 75 (no result: PERK inh, eIF4E 4G PPI)
CCN(CC)c1nc2ccccc2nc1C(C#N)C(=O)NCCCOC (stereo unspecified)	none
COc1cc(OC)c(OC)cc1/C=N/Nc1nc2ccccc2[nH]1	none
COc1cc(/C=C2/NC(=O)N(Cc3ccccc3F)C2=O)ccc1O	none
CC(C)N1CCc2c(sc(NC(=O)c3ccc(S(=O)(=O)N4CCOCC4)cc3)c2C#N)C1	eIF4H inh 77.8, PABP polyA inh 87.7
COc1cccc(NC(=O)COC(=O)c2ccco2)c1	none
O=C(N/N=C/c1sc(=O)n(-c2ccccc2)c1Cl)c1ccccc1	eIF4H inh 65.1, PABP polyA inh active
O=S1(=O)N=C(Oc2ccccc2)c2ccccc21	PERK inh 2.9
O=c1c(Cl)nc2cc(Cl)ccc2n1CCNc1ncc(C(F)(F)F)cc1Cl	none
CCOc1cccc(=O)c2c(C)oc(C)c12	MLLE-PAM2 inh 43.8
COc1ccc(NS(=O)(=O)c2cccs2)cn1	none
CCOc1ccc(NC(=S)Nc2cccc3cnccc23)cc1	none
CC1=NN2C(=N)/C(=C\c3ccc(SCc4ccccc4)o3)C(=O)N=C2S1	eIF4H inh inconclusive, PABP polyA inh 121 (no result: eIF4E 4G PPI)
COC(=O)c1cc(O)cc(OC)c1Oc1cc(C)cc(O)c1C(=O)O	eIF4H inh 90, PABP polyA inh 74 (no result: PERK inh)
COc1ccccc1C1C2=C(N=c3s/c(=C/c4cccc(OCC(=O)O)c4)c(=O)n31)c1ccccc1CC2 (stereo unspecified)	none
CC(/C=C1\SC(=S)N(CC(=O)O)C1=O)=C\c1ccccc1	none
CCOc1ccc(N/C=C/C(=O)c2ccc(OC)cc2)c([N+](=O)[O-])c1	MLLE-PAM2 inh 49
CCCN(CCC)CCCNC(=O)C(NS(=O)(=O)c1ccc2c(c1)CCC(=O)N2)c1ccccc1 (stereo unspecified)	none
COc1ccc(OC)c(-c2oc3ccccc3c(=O)c2O)c1	none
